From PubChem BioAssay (NCATS)
Some of the results follow. Results filed as inconclusive are left out. Calls of active or inactive are those of the source. The call rests on the fitted dose curve; in most records, active means well fitted curve in the direction sought with a large enough effect; inconclusive means small, poorly fitted or top-dose-only effect, or another doubt; inactive means no such curve, though single readings can be large; an effect the other way counts as inactive or inconclusive.

Assays:
[1] = molecular target: Lethal(3)malignant brain tumor-like protein 1 (Homo sapiens) (UniProt Q9Y468); assay: qHTS Assay for the Inhibitors of L3MBTL1: Hit Validation (AID 540279); details: L3MBTL1 methyl-lysine binding inhibition, biochemical qHTS; further: nearly all actives have a fitted effect of over 70% in size
Source text: The histone code is comprised of many post-translational modifications that occur mainly in histone tail peptides. The identity and location of these marks are read by a variety of histone binding proteins that are emerging as important regulators of cellular differentiation and development and are increasingly being implicated in numerous disease states. Small molecule probes that disrupt the interaction between histone binding proteins and chromatin would enable a systematic chemical biology study of proteins that read the histone code and could potentially reveal new targets for drug discovery. However, no such small molecules are known. This dearth of quality molecular probes can largely be attributed to the novelty of the target class and the lack of screening assays. This proposal details the development of the first high-throughput screening assay for the discovery of inhibitors of methyl-lysine binding proteins and how it can be used to initiate a full-scale discovery effort for antagonists of histone binding proteins. […]
To each well, 2 uL of L3MBTL1 protein (final 50 nM) and 1 uL biotinylated histone peptide monomethylated at Lys9 [b-AHA-H3(1-15)K9me1] […] Microplates were then be read on an EnVision multilabel plate reader using the 1,536 plate HTS AlphaScreen aperture (excitation time 80 ms, measurement time 240 ms).

[2] = molecular target: DNA polymerase kappa (Homo sapiens) (UniProt Q9UBT6); assay: qHTS for Inhibitors of Polymerase Kappa: Confirmatory Assay for Cherry-picked Compounds (AID 720501); details: purified Pol-kappa, fluorescent strand-displacement substrate
How it was run: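 Strand-displacement fluorescence read-out: TAMRA reporter released from a BHQ-2-quenched template, measured at 525/598 nm over a 10 min kinetic window. Substrate was 50 nM final; enzyme was 10 nM Pol-kappa, preincubated 15 min at room temperature with compound.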

[3] = molecular target: DNA polymerase eta (Homo sapiens) (UniProt Q9Y253); assay: qHTS for Inhibitors of Polymerase Eta: Confirmatory Assay for Cherry-picked Compounds (AID 720502); details: Pol eta primer extension, TAMRA/BHQ fluorescence, 10 min
How it was run: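 Compounds are preincubated 15 min at room temperature with 10 nM human Pol eta, with buffer-only wells serving as negative control. Adding 50 nM final substrate starts the reaction, and TAMRA fluorescence is read over 10 min.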

Measured: Potency
Potency means the concentration at half of the fitted maximal effect.

Chain of DNA polymerase kappa (Homo sapiens) (Q9UBT6 whole entry, looked up): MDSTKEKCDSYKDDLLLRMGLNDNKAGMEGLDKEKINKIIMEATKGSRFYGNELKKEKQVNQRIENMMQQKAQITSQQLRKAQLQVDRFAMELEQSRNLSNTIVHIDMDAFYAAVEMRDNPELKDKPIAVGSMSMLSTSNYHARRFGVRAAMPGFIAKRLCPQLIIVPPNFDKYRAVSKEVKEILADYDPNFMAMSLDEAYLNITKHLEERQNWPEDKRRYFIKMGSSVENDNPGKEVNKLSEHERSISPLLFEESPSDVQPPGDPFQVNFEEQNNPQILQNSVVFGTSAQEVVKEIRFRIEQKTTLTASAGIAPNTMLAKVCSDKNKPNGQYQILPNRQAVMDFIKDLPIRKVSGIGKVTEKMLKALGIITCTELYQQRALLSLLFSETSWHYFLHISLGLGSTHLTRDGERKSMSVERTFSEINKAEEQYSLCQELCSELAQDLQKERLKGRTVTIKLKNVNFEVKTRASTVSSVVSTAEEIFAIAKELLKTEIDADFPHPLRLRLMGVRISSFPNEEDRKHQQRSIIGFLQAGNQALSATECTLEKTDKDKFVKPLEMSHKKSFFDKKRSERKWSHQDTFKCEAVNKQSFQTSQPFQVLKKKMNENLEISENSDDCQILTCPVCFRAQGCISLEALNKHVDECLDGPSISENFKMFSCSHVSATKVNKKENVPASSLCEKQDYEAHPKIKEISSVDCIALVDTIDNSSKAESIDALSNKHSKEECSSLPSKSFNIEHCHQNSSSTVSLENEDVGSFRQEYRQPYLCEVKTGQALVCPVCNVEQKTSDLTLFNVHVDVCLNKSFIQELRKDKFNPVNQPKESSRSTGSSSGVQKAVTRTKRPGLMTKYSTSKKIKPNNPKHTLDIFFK
Chain of DNA polymerase eta (Homo sapiens) (Q9Y253 whole entry, looked up): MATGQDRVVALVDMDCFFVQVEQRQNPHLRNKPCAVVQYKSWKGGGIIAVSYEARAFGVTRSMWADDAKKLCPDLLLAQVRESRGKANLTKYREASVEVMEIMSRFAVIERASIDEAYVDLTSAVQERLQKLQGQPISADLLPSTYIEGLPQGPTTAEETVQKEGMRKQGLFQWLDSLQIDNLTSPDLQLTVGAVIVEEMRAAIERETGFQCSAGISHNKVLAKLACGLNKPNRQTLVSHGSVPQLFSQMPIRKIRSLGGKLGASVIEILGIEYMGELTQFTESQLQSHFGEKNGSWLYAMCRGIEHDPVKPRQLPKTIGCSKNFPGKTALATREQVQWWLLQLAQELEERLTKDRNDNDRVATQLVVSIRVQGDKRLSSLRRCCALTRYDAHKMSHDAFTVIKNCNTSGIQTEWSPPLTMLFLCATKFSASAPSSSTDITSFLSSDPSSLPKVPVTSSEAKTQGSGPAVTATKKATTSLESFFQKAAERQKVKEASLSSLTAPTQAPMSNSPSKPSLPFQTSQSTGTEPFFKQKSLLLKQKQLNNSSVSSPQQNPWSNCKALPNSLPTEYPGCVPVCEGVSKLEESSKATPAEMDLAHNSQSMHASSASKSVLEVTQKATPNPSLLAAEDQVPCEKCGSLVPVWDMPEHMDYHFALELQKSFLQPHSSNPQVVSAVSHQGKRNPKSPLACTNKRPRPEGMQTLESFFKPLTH
Chain of Lethal(3)malignant brain tumor-like protein 1 (Homo sapiens) (Q9Y468 whole entry, looked up): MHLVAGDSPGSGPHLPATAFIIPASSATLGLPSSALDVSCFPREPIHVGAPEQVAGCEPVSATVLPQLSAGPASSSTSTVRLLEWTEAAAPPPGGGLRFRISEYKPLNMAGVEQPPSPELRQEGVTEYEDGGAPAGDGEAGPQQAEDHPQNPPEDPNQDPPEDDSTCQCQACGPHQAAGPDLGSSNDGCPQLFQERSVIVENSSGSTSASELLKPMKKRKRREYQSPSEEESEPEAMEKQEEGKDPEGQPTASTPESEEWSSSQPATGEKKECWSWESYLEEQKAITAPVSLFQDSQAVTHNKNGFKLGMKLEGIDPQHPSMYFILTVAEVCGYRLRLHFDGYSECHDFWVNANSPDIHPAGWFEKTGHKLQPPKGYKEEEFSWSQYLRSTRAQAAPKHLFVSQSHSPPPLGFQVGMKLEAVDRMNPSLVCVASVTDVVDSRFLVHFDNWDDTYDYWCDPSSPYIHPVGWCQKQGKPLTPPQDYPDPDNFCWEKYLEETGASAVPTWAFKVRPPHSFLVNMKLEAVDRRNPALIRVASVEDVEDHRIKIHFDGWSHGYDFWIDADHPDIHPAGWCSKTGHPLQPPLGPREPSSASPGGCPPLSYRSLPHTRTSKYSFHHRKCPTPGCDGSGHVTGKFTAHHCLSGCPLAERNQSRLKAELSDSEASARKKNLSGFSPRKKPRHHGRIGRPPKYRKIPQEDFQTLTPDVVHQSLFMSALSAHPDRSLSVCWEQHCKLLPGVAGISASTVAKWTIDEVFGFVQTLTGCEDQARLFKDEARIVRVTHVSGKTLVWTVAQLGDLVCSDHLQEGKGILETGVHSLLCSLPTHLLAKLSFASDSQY

Cc1cc(/C=C2/C(=O)NC(=O)N(Cc3ccco3)C2=O)c(C)n1-c1ccc(C(=O)O)cc1
active: [1] 9.47 µM | [2] 18.9 µM | [3] 60.1 µM
